Source: ChEMBL document CHEMBL3988442, “University of Dundee, Small-Polar-MMV Screening Library” (2021)
Hit rate of the full screen: of about 69,000 compounds, about 950 (1.4%) showed an effect of 50% or more. This excerpt belongs to a sample that is enriched for strong results.

system: Mycobacterium tuberculosis; test: Cornell M. t heat shock assay; format: functional, organism-based; parameters: dose or concentration left out as unconfirmed; also: in the data most compounds retested in dose-response had high values

| Structure (SMILES) | Percent Effect |
| --- | --- |
| CCSc1ccccc1C(=O)N(CCOC)Cc1ccoc1 | -23.21% |
| Cc1ccc(CN2CC[C@@H]3OCCN(Cc4ccncc4)[C@H]3CC2)s1.O=C(O)C(F)(F)F.O=C(O)C(F)(F)F.O=C(O)C(F)(F)F | 43.06% |
| Cc1ccc(CN2CCC3(C2)C(=O)N(CC2CC2)c2ccccc23)s1.O=C(O)C(F)(F)F (stereo unspecified) | 22.05% |
| CCCC1CCCN(Cc2csc(-c3ncccn3)n2)CC1 (stereo unspecified) | 31.96% |
| CC(C)CN1CCC2(CCCNC2)C1=O.Cl (stereo unspecified) | -13.24% |
| CNc1cc(C)nc(N2Cc3cnn(Cc4ccc(F)cc4)c3C2)n1 | -20.76% |
| Cc1nc(C)n(CC2CCCCN2Cc2ncc(C(C)(C)C)o2)n1 (stereo unspecified) | -15.1% |
| CCc1cnc(CN(C)C2CCN(CCc3cccs3)C2)o1 (stereo unspecified) | -5.267% |
| O=C1N(Cc2ccc(F)c(F)c2)CCCC12CCN(C1CCCCC1)C2 (stereo unspecified) | 88.26% |
| CN1CCN(C(=O)c2cnsn2)c2cc(F)ccc21 | 57.04% |
| Fc1ccc(CN2CC[C@H]3O[C@@H](COCC4CCOCC4)CC[C@H]32)cc1.O=C(O)C(F)(F)F | -16.61% |
| Cc1cc(C)n(CC2CCCCN2CC(=O)Nc2nncs2)n1 (stereo unspecified) | 69.77% |
| Cc1cc2nc(C(C)C)cc(NC(C)c3nncn3C)n2n1 (stereo unspecified) | 6.767% |
| COc1coc(C(=O)Nc2nc(-c3ccccn3)cs2)cc1=O | 1.222% |
| CCc1cc(NCCN2CCNC2=O)n2nc(C)c(C)c2n1 | -8.001% |
| O=C(NCC1CCOC1)Nc1ccc(OCC(F)(F)F)nc1 (stereo unspecified) | 3.959% |
| CC(C)OCCCN(CC(=O)N1CCNCC1)C(=O)c1cccc(Cl)c1.O=C(O)C(F)(F)F | -0.6086% |
| Cc1nsc(NCCNS(=O)(=O)c2ccccc2)n1 | -4.682% |
| Cc1nn(C)c(C)c1CCn1cncc1-c1ccc2c(c1)CC(C)N2C.Cl (stereo unspecified) | 15.02% |
| Cc1cc(NCc2ccc(C#N)cc2)n2nc(C)cc2n1 | -9.847% |
| CC(CNCc1ccc(F)cc1)Oc1ccccn1.Cl (stereo unspecified) | 4.534% |
| O=C(NCc1cccnc1)N[C@H]1CC[C@@]2(CCC(=O)N2CC2CC2)CC1.O=C(O)C(F)(F)F | 35.19% |
| O=C(CCc1cncc(F)c1)NS(=O)(=O)c1ccc(F)cc1F | 21.56% |
| Cc1cccc(CN2CCC3(CC2)CN(c2cnn(C)c2)C(=O)CO3)n1.O=C(O)C(F)(F)F | -22.92% |

| Structure (SMILES) | Percent Effect |
| --- | --- |
| CCCc1cc(NCCN2CCNC2=O)n2nccc2n1 | -6.778% |
| CC(C)c1nnc2n1CC(CNCc1cccnc1)CC2 (stereo unspecified) | -38.13% |
| O=C(CC1CC1)N1CCC2(COCc3cnc(N4CCOCC4)nc32)C1 (stereo unspecified) | 6.453% |
| Cl.Clc1ccc(-c2ccc(C3CNCCO3)nc2)cc1 (stereo unspecified) | 2.375% |
| CNC(=O)CN1CC[C@H]2CN(C(=O)c3cc[nH]n3)C[C@H]2C1.O=C(O)C(F)(F)F | 6.516% |
| O=C(CS(=O)(=O)c1ncccc1Cl)NC1CCCc2ccccc21 (stereo unspecified) | 57.06% |
| Cl.Cl.O=C(NCc1cncc2c1CCN(Cc1cccs1)C2)C1CC1 | 3.264% |
| Cc1cccc(CN2CCc3nnc(CN4CCCC4=O)n3CC2)n1.O=C(O)C(F)(F)F | -34.57% |
| O=C(NC1CCCC1)c1nc2c(o1)CN(C(=O)CCO)C2 | 6.229% |
| O=C(O)C(F)(F)F.O=C1CC[C@]2(CC[C@@H](NCc3ccsc3)CC2)N1Cc1ccccc1 | -7.125% |
| CN(CCO)Cc1cc(Cl)ccc1OCC(O)CN1CCCCCC1 (stereo unspecified) | 54.32% |
| Cc1ccc2c(n1)N(CCn1cccn1)CCN(C1CCOCC1)C2.O=C(O)C(F)(F)F.O=C(O)C(F)(F)F | -10.35% |
| CCc1c(C)nc2cc(C3CCN(Cc4ccncc4C)C3)nn2c1O (stereo unspecified) | -4.904% |
| COc1cc(N2C[C@@H]3COC[C@]3(COCc3cccc(C)n3)C2)ncn1.O=C(O)C(F)(F)F.O=C(O)C(F)(F)F | 1.772% |
| CCC(C)[C@H](N)c1nnc(SCC(=O)Nc2ccc(Br)cc2)o1.Cl (stereo partly specified) | -9.343% |
| Clc1ccccc1C1(c2ccnc(C3CCCC3)n2)CCNCC1 | 57.06% |
| Cc1nc(CN2C[C@@H]3CN(C(=O)c4cccn4C)C[C@@H]3C2=O)cs1.O=C(O)C(F)(F)F | -10.46% |
| CNC(=O)CN1CC[C@H]2CN(C(=O)c3ccccc3F)C[C@H]2C1.O=C(O)C(F)(F)F | -22.98% |
| Clc1ccccc1-c1nc(CNCCn2cccn2)cs1 | 54.38% |
| COc1ccccc1N1CCN(C(=O)Cn2nccc2C)CC1(C)C | 90.85% |
| CCc1noc(CNc2nc(-c3cccnc3)nc3c2CCNCC3)n1 | -6.144% |
| Cc1cnn(CC2CCCN2Cc2noc(-c3ccccc3)n2)c1 (stereo unspecified) | -2.457% |
| c1ccc(-c2nc(CN3CCOC(Cn4cccn4)C3)no2)cc1 (stereo unspecified) | 2.98% |
| O=C(c1cc(-c2ccn(CC3CC3)n2)n2ccccc12)N1CCCO1 | 3.9% |

| Structure (SMILES) | Percent Effect |
| --- | --- |
| Cc1cc(NC(=O)NCCc2ccsc2)n(C)n1 | 63.69% |
| COC(=O)c1cccc(CN(C)C(C)c2ccccn2)c1 (stereo unspecified) | -7.966% |
| CN(Cc1cncnc1)[C@@H]1CN(C(=O)c2ccco2)[C@@H]2CCCO[C@H]12.O=C(O)C(F)(F)F | 50.13% |
| COc1ncc(CN(CCN(C)C)Cc2ccc(C)s2)cn1 | -3.645% |
| CC(c1cccc(-c2ncc(C#N)c(N)n2)c1)N(C)C (stereo unspecified) | -10.92% |
| CC(=O)CN1CC2(CCNCC2)COc2ccccc2S1(=O)=O.O=C(O)C(F)(F)F | -27.15% |
| Cc1nc(C)n(CC2CCCN2Cc2nc(C)c3ccccc3n2)n1 (stereo unspecified) | -0.1749% |
| COc1nn(C)c2c1CCCN(C(=O)c1cccc(C)n1)C2.O=C(O)C(F)(F)F | 26.28% |
| Cl.Cl.Clc1cccc(C[C@@H]2NCCC[C@@H]2Nc2cccc(Cl)c2)c1 | 105.7% |
| O=c1[nH]c(-c2ccncc2)nc2c1CCN(S(=O)(=O)N1CCCC1)C2 | -2.171% |
| Cc1cnn(CC2CCCCN2Cc2cnc(C)s2)c1 (stereo unspecified) | 18.92% |
| CCc1nc(C2CCCN2CCc2ccccn2)no1 (stereo unspecified) | 107.9% |
| Cc1noc([C@@H]2CC[C@@H]3[C@@H](CCN3S(=O)(=O)c3ccccc3)O2)n1 | -26.97% |
| Cc1cnn(CC2CCCCN2Cc2nc(C)c3ccccc3n2)c1 (stereo unspecified) | 67.77% |
| COc1ccccc1CCN(C)Cc1nc(N)nc(N(C)C)n1 | 10.83% |
| CCc1nc(CNCC2CCCN2c2cccnn2)cs1 (stereo unspecified) | 0.6291% |
| CN(Cc1ccccc1)C(=O)CS(=O)(=O)Cc1ccc(Cl)c(Cl)c1 | 47.42% |
| Cc1nc(COc2ccc(CNCCn3cccn3)cc2)cs1 | -21.22% |
| O=C(NCc1ccc(F)cc1)C1CCCN(c2ccc3nncn3n2)C1 (stereo unspecified) | -16.16% |
| CN(CCC(O)c1ccccc1)Cc1ccccc1C#N (stereo unspecified) | 79.67% |
| Cc1oncc1C(=O)N[C@@H]1CN(Cc2ccoc2)C[C@@H]2CCCO[C@@H]21.O=C(O)C(F)(F)F | 44.61% |
| CSc1ncccc1C(=O)N1C[C@H]2CC[C@@H]1CN(C(=O)N(C)C)C2 | -1.597% |
| CC(=O)Nc1nc(C(=O)NCc2ccc(N3CCCCCC3)nc2)cs1 | 8.395% |
| COc1ccc(CNCC2CCN(c3ccccc3OC)C2)cc1O (stereo unspecified) | 2.532% |

| Structure (SMILES) | Percent Effect |
| --- | --- |
| C[C@@H]1CN(C2CCN(Cc3nn(C)c4cccc(Cl)c34)CC2)C[C@H](C)O1 | -2.477% |
| Cc1c(NCc2ccc(C#N)cc2)cccc1S(=O)(=O)NC1CC1 | 50.41% |
| O=C1NCCCC1NC(=O)C1(c2cccc(Cl)c2)CCC1 (stereo unspecified) | 0.8202% |
| COCCN1C[C@H]2CC[C@@H]1CN(Cc1cc(=O)c3cc(C)ccc3[nH]1)C2 | 51.84% |
| COc1ccc(C(C)NCc2ccsc2)cc1Cn1cccn1 (stereo unspecified) | -10.38% |
| Cc1cc(NC(C)c2csc(C)n2)n2nc(C)c(C)c2n1 (stereo unspecified) | 26.88% |
| Cc1ccc2c(c1)C(NCc1nnc3n1CCCCC3)CCCO2 (stereo unspecified) | -13.54% |
| Cc1cnc(Nc2cccc(C3CCCN3C(=O)CO)n2)s1 (stereo unspecified) | -6.272% |
| COc1cccc(CN2C[C@@H]3COC[C@]3(COCc3ccncc3)C2)c1.O=C(O)C(F)(F)F.O=C(O)C(F)(F)F | -3.091% |
| CSCC[C@@H](CO)Nc1ccc(-c2nc(-c3ccccc3C)no2)cn1 | -15.48% |
| CCc1cc(N2CCC(n3cc(C(=O)NCC(C)C)nn3)CC2)ncn1 | 7.459% |
| CS(=O)(=O)CCC(=O)Nc1nccn1Cc1ccccc1Cl | 51.39% |
| O=C(O)C(F)(F)F.O=C1COC2(CCN(Cc3ccco3)CC2)CN1 | -45.46% |
| CC(C)Nc1oc(-c2ccc(S(=O)(=O)N(C)C)o2)nc1C#N | -8.92% |
| Cc1cccc(NC(=O)c2csc(NCC(C)C)n2)n1 | -0.3454% |
| c1ccc(Oc2cccc(OC34CCCN(CC3)C4)c2)cc1 (stereo unspecified) | 91.1% |
| O=S(=O)(NCCNc1ccc(-n2cccn2)nn1)c1ccccc1 | 101.1% |
| CN1C(=O)CCC12CCN(c1ccc(C#N)cn1)CC2.O=C(O)C(F)(F)F | 8.745% |
| NC(=O)N1CC[C@H]2CO[C@H](CNC(=O)c3ccnnc3)[C@H]2C1 | -0.7451% |
| COCCN1C[C@@H]2[C@@H](OC)CCN(Cc3cccs3)[C@@H]2C1.O=C(O)C(F)(F)F.O=C(O)C(F)(F)F | -45.94% |
| COCC(=O)NCc1cc(=O)n2c(n1)CN(C)CCC2.O=C(O)C(F)(F)F | 2.895% |
| Cn1cc(C(NCc2ccc(F)cc2)c2cccc(F)c2)cn1 (stereo unspecified) | -7.107% |
| Cc1ccc(C(C)NCCc2nccn2Cc2ccccc2)o1 (stereo unspecified) | -11.63% |
| Cc1nc(CN2CCc3nc(N4CCCC4)nc(NC(C)C)c3C2)cs1 | 104.3% |
